Results published in PubChem BioAssay (NCI).
The panel holds about 83,000 compounds, 20% with a hit somewhere; the sample as a whole holds those more often.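 96-well plates, one dose, 48 hours. Percent growth reported; active if below 10.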 Active and inactive are the calls of the source.

What follows are compounds tested on A549/ATCC NSCLC (assay: NCI-60 one-dose screen, 48 h (100 = growth as untreated, 0 = no growth, -100 = all killed)). Settings: 10 µM unless noted.

SMILES | growth
O=C(O)COc1ccc([N+](=O)[O-])cc1Cl | 100% (inactive)
C=C[C@]1(C)C=C2C(=O)[C@@]3(O)OC[C@@]4(CCCC(C)(C)C43O)C2(O)C(O)C1 (stereo not given in full) | 76.4% (inactive)
COC(=O)C(C(=O)OC)C(Br)C(Br)C(Br)c1ccccc1 (stereo not given) | 96% (inactive)
C=CCNCCC#N | 99.2% (inactive)
O=C1C=C(OCC=C(C(F)(F)F)C(F)(F)F)c2ccccc2C1=O | 82.9% (inactive)
N#CCc1ncc(-c2ccc(C(F)(F)F)cc2)c(NC2CCCCCC2)n1 | 21.1% [100 µM] (inactive)
C[C@]12CC[C@H]3[C@@H](CC[C@H]4C[C@@H](O)CC[C@@]43C)[C@@H]1CC(=O)C2 | 100% (inactive)
COC(=O)c1cc(=O)nc(N/N=C/c2ccccc2O)s1 | 94.4% (inactive)
[N-]=[N+]=Nc1ncc(-c2ccc(C(F)(F)F)cc2)c(NC2CCCCCC2)n1 | 23.6% [100 µM] (inactive)
NC(CSC(c1ccccc1)(c1ccccc1)c1ccccc1)C(=O)NCC(=O)O (stereo not given) | 86.8% (inactive)
COc1cc(-c2nc(/C=C3/C(=O)Nc4ccccc43)c3ccccn23)cc(OC)c1OC | 77% (inactive)
COc1cc2cn3c4ccc(O)cc4[nH]c(=O)c3c2cc1OC | 10.6% (inactive)
CCCCCCCCCCCCCCCCNC(=O)Nc1ccc(C)c(NC(=O)NCCCCCCCCCCCCCCCC)c1 | 104% (inactive)
O=C(c1ccccc1)c1ccccc1-c1ccccc1 | 38.3% (inactive)
CN1NC(c2ccccc2)NN(C)C1=O | 101% (inactive)
COc1cc2c(c3c1c(=O)c1cccc(F)c1n3C)C=CC(C)(C)O2 | 89.4% (inactive)
NCCCOc1cc2ccccc2cc1C(=O)Nc1ccc(Cl)cc1OC(=O)c1cc2ccccc2cc1OCCCN | -94.3% (active)
O=C(/C=C/c1ccc(Cl)cc1)c1ccc(Cl)cc1 | 95.5% (inactive)
CC(=O)O.[In] | 99.6% (inactive)
COC(=O)[C@H](Cc1cn(C)cn1)NC(=O)[C@H](CC(=O)OCc1ccccc1)NC(=O)Nc1cc(C(F)(F)F)cc(C(F)(F)F)c1 | -80.9% [100 µM] (active)

SMILES | growth
COc1cc([C@@H]2c3cc4c(cc3[C@H](O)[C@H]3COC[C@@H]23)OCO4)cc(OC)c1OC | 98.8% (inactive)
COc1ccc(/C=C2\CCCC3=C2N=C2SC=NN2C3c2ccc(OC)c(OC)c2)cc1OC (stereo not given) | 31.9% (inactive)
CC(=O)CC(=O)OC/C=C(/C)CCC=C(C)C | 105% (inactive)
CC(=O)Nc1ccc(S(=O)(=O)Cl)cc1 | 104% (inactive)
CC(CCN1CCN(CCC(C)CC(C)(C)C)C1CC(C)CC(C)(C)C)CC(C)(C)C (stereo not given) | 96.2% (inactive)
C=C(C)C(C(=O)OCC)(C(=O)OCC)C(C)C | 96.5% (inactive)
CSCc1ncc(-c2ccc(C(F)(F)F)cc2)c(NC2CCCCCC2)n1 | 68.3% [25 µM] (inactive)
CCn1cnc(C[C@H](NC(=O)[C@@H](NC(=O)Nc2cc(C(F)(F)F)cc(C(F)(F)F)c2)C(C)C)C(=O)OC)c1 | -71.4% [100 µM] (active)
O=Nc1ccc(O)c2ccccc12 | 41.6% (inactive)
COC(=O)c1c[n+]([O-])ccc1OC | 105% (inactive)
CC#Cc1nc(Nc2cc(C)[nH]n2)c2ccccc2n1 | 1.41% [100 µM] (active)
CC(Br)c1nc2ccccc2cc1C(N)=O (stereo not given) | 97% (inactive)
COC(=O)[C@H](Cc1cn(C)cn1)NC(=O)[C@@H](NC(=O)Nc1cc(C(F)(F)F)cc(C(F)(F)F)c1)C(C)(C)C | 14.8% [100 µM] (inactive)
CCCCCCC(C(=O)OCC)(C(=O)OCC)C1CCCCCC1 | 96% (inactive)
CCCCCCCCCCCCCCCCCCOP(=O)(O)O | 105% (inactive)
CCC(C)CC(N)O (stereo not given) | 106% (inactive)
CN(C)CCOC(=O)C(C)(C)C | 101% (inactive)
CNc1ccc(Nc2ccc(S(=O)(=O)O)cc2)c2c1C(=O)c1ccccc1C2=O | 92% (inactive)
Cn1c2ccccc2c2ccccc21 | 108% (inactive)
NCCCOc1cc(Cl)ccc1NC(=O)c1cc2ccccc2cc1OCCCN | -93.6% (active)
